Screening results as filed in PubChem.
Pf apPOL inh: Pf-apPOL inhibitors, biochemical, fluorescence | Plasmodium falciparum apicoplast DNA polymerase (apPOL) | Recombinant Pf-apPOL, molecular beacon fluorescence, 1.5 h | inhibition, % at 10 µM | hit rate 0.25% among 210,000 | AID 1794808, 2022
mHTT CaM bind: mutant huntingtin-calmodulin interaction inhibitors – biochemical, AlphaScreen, primary screen. AlphaScreen His-mHTT/GST-CaM binding, luminescence. hit rate 3.6% among 190,000. P42858. inhibition, % at 15 µM
Of the large screens only hits and unclear results are named; the others gave an inactive call; ! = repeats disagree. Sampled rows, rich in hits. Any-hit rate of the full collection: about 3.6%. Cut-off read from the data, not from the text of the source: active = inhibition above about 50%; inactive = the rest.

COc1cc(OC)c2ccc(=O)oc2c1C(CC(=O)N1CCCCC1)c1ccc2c(c1)OCO2 (centres undefined)	none
O=c1[nH]c(CN2CCCCC2)nc2c1oc1ccccc12	Pf apPOL inh 69
O=C(O)C=Cc1cn(Cc2cc(F)cc(F)c2)c2ccccc12	none (no result: mHTT CaM bind)
N#Cc1cccc(NC(=O)N2CCC(c3cc(N)on3)CC2)c1	none
CC(C)c1[nH]nc2c1C(c1ccc3c(c1)OCO3)C(C#N)=C(N)O2 (centres undefined)	none
Cc1ccc(NCn2nnc3ccccc32)c(Br)c1	none
COCCNC(=O)C1(C)CCC(=O)N1CCc1c[nH]c2ccccc12 (centres undefined)	none
Cc1ccc(NC(=O)N2CCCC2c2nc(-c3cccc(F)c3)no2)cc1 (centres undefined)	none
COc1cc(NC(=O)c2ccc(OC)c([N+](=O)[O-])c2)cc(OC)c1	none
Cc1nc(C(=O)NCCCN2CCCc3ccccc32)c(C)n1C1CCN(C)CC1	mHTT CaM bind 97
Cn1nc(C(=O)NCc2ccc(F)cc2)c2c1CCN(C(=O)c1c(F)cccc1F)C2	none
Oc1ccc2nc(-c3ccccc3)[nH]c2c1	none
O=C(NC(Nc1ccc(Cl)cc1)C(Cl)(Cl)Cl)c1cccc([N+](=O)[O-])c1 (centres undefined)	mHTT CaM bind 99.0
Cc1cccc(C(=O)N2CCC(=O)N([C@H](COCc3ccc(Cl)cc3)Cc3ccccc3)CC2)c1	mHTT CaM bind 99
COc1ccc(C=C2Oc3c(ccc4c3CN(Cc3ccccn3)CO4)C2=O)c(OC)c1OC	none
CCOc1ccc(NC(=O)c2ccc(F)c(S(=O)(=O)NCc3ccc(F)cc3)c2)cc1	none
CC(Oc1ccc(Cl)cc1Cl)C(=O)NC1=NN(c2ccccc2)C(=O)C1 (centres undefined)	mHTT CaM bind 68
CCN(CC)C(=O)CC(c1ccc(N(C)C)cc1)c1c(OC)cc(OC)c2c(-c3ccccc3)cc(=O)oc12 (centres undefined)	none
NC(=O)c1c(NC(=O)C2CCCN(C(=O)c3ccco3)C2)sc2c1CCCC2 (centres undefined)	mHTT CaM bind 73.0
O=C1CC(c2ccccc2Cl)c2c(n[nH]c2-c2ccccc2)N1 (centres undefined)	mHTT CaM bind 69
CCN1c2cc(C)ccc2-n2cccc2C12CCN(C(=O)Nc1ccccc1OC)CC2	mHTT CaM bind 66
COc1ccccc1Oc1nc2c(c(=O)n(C)c(=O)n2C)n1Cc1ccccc1F	none
C[C@@H](c1ccccc1)N1C[C@@H](COCc2ccccc2)Oc2cc(N3CCC[C@H]3C(N)=O)ccc2S1(=O)=O	none
O=C1CCCC2=C1C(c1cccnc1)Nc1ccc(C(=O)c3ccccc3)cc1N2 (centres undefined)	none
N#CC1(C#N)[C@@H]2c3ccccc3C=CN2[C@@H](C(=O)c2ccccc2)[C@@H]1c1ccccc1	none (no result: Pf apPOL inh)
CC(C)CC1C(=O)N(Cc2cn(CCC3OCCCO3)nn2)CCS(=O)(=O)N1Cc1ccc(-c2ccc(Cl)nc2)cc1 (centres undefined)	none
COc1ccc(NCC(=O)N2c3ccccc3Sc3ccccc32)cc1	mHTT CaM bind 60
CC(=O)Nc1ccc(N=Cc2cc3c(cc2[N+](=O)[O-])OCO3)cc1	none
Cc1ccc2nc3c(cc(C(=O)NCc4ccccc4)c(=N)n3Cc3ccco3)c(=O)n2c1	none
CN(C)S(=O)(=O)Oc1ccc(-c2noc(-c3ccc(Oc4cc(Cl)cc(Cl)c4)o3)n2)cc1	Pf apPOL inh 58.6 (no result: mHTT CaM bind)
COc1ccc(NC(=O)c2cc(-c3ccccc3OC)nc3ccccc23)c([N+](=O)[O-])c1	none
O=C(NCc1ccccc1Cl)C1CCN(C(=O)Nc2cccs2)CC1	mHTT CaM bind 58
Cc1ccc(-c2c(C#N)c(SCC(=O)c3ccc(O)c(O)c3)nc3c2CCCC3)o1	mHTT CaM bind 69
Cc1ccc(NC(=O)c2nc(C(C)C)oc2C)c(C)c1	none
CC(=O)Cn1nc([N+](=O)[O-])nc1-c1nc([N+](=O)[O-])n(CC(C)=O)n1	none
O=[N+]([O-])c1ccc(N=Cc2cc3c(cc2[N+](=O)[O-])OCO3)cc1	none
Cc1occc1C(=O)Nc1nc2ccc(Cl)cc2s1	none
COc1ccc(C(CC(=O)N2CCOCC2)c2c(OC)cc(OC)c3c(-c4ccccc4)cc(=O)oc23)cc1 (centres undefined)	none
CCN1c2cc(C)ccc2-n2cccc2C12CCN(C(=O)Nc1ccc(OC)cc1)CC2	mHTT CaM bind 56
O=[N+]([O-])c1cc2c(cc1C=Nc1ccccc1)OCO2	mHTT CaM bind 78.0
COc1cc(Br)cc2cc(C(=O)Oc3cccc4cccnc34)c(=O)oc12	none
Fc1ccc(CN2CCc3nc(N4CCN(c5ccc(F)cc5)CC4)ncc3C2)cc1	none
O=C(Cc1ccc(F)cc1)Nc1cnc(N2CCCCC2)nc1	none
COCCNC(=O)c1cnn2c(C)c(Cc3cccc(Br)c3)c(C)nc12	mHTT CaM bind 63
CCCN1CCc2nc(Nc3ccccc3OC)ncc2C1	Pf apPOL inh 96
COc1cc(C2C3=C(Nc4c2c(=O)[nH]c(=O)n4C)c2ccccc2C3=O)ccc1O (centres undefined)	none
